Experimental data taken from ChEMBL document CHEMBL3988442, “University of Dundee, Small-Polar-MMV Screening Library” (2021).
About 13,000 (27%) of roughly 48,000 compounds showed an effect of 50% or more. Some of the results follow.

System: Wolbachia pipientis
Experiment: Anti-Wolbachia Cell-Based Screen
Assay type: functional
Set-up: scale not given: in the data most compounds retested in dose-response had high values
Settings: 5 µM

In order of rising “Percent Effect” value:
1. CNS(=O)(=O)c1ccc(CNC(=O)Nc2cc(C)on2)s1  -23.04%
2. Cc1cc(C(=O)N2CCC3(CC2)c2nc[nH]c2CCN3CC(C)C)no1  -20.9%
3. Cc1cccc(C(=O)N2CCN(c3ccccc3F)CC2)n1  -20.73%
4. CN(C)S(=O)(=O)N1C[C@@H]2CN(Cc3ccoc3)CCO[C@@H]2C1.O=C(O)C(F)(F)F  -19.85%
5. CCc1ccc(C(=O)N2CC[C@](C)(O)C(C)(C)C2)[nH]1  -18.68%
6. O=C1NCCCN1Cc1nc(-c2ccc(N3CCCCC3)cc2)no1  -15.88%
7. CN(C)C(=O)[C@@H]1C[C@@H]2CCN(Cc3ccc4c(c3)OCO4)C[C@@H]2O1.O=C(O)C(F)(F)F  -14.9%
8. Cc1nnc2n1CCN(C(=O)CN1C(=O)CCCc3ccccc31)C2  -14.77%
9. COc1cccc([C@H]2CN(C(=O)c3cc(C)on3)C[C@@H]2N)c1  -12.5%
10. COCCC(C)NCc1ccccc1-n1ccnc1 (centres undefined)  -12.2%
11. CNC(=O)[C@H]1C[C@@H]2CN(S(=O)(=O)c3ccccc3)C[C@@H]2N1C.O=C(O)C(F)(F)F  -12.02%
12. Cc1cc(-c2nc(-c3cccc(CN4CCOCC4)c3)no2)no1  -11.24%
13. Cc1cccc(C(C(=O)N(C)Cc2cc(C)no2)N(C)C)c1 (centres undefined)  -11.12%
14. NC(=O)C(NC(=O)Cc1cnn(-c2ccccc2)n1)c1ccccc1 (centres undefined)  -10.55%
15. O=C(CC1CCCO1)Nc1cccc(N2CCN(CC3CC3)CC2)c1 (centres undefined)  -9.056%
16. CNC(=O)[C@H]1C[C@@H]2CN(S(=O)(=O)c3cccc(C)c3)C[C@@H]2N1C.O=C(O)C(F)(F)F  -8.978%
17. Cc1csc(N2CCC(NCC3(O)CCc4ccccc43)CC2)n1 (centres undefined)  -8.914%
18. CNC(=O)[C@H]1C[C@@H]2CN(S(=O)(=O)c3ccc(F)cc3)C[C@@H]2N1C.O=C(O)C(F)(F)F  -8.738%
19. Cn1c(C2CC2)nc2cc(NC(=O)C3CCOC3)ccc21 (centres undefined)  -8.416%
20. CC(C#N)CSc1ccccc1NCC(=O)Nc1ccccc1 (centres undefined)  -8.038%
21. CC(C)c1nnc(NCc2ccsc2)o1  -7.753%
22. Cc1cc(NC(=O)N2CCN(c3nc(C)c(C)s3)CC2)no1  -7.587%
23. Cc1nnc(-c2ccc(C(=O)Nc3ccnc(N(C)C)n3)cc2)o1  -7.444%
24. Cc1ncccc1NC(=O)[C@H]1C[C@@H]2CCN(Cc3ccsc3)C[C@H]2O1.O=C(O)C(F)(F)F.O=C(O)C(F)(F)F  -7.023%
25. Cc1cc(CNC(=O)N2CCN(c3nc(C)c(C)s3)CC2)no1  -6.921%
26. CNC(=O)[C@H]1C[C@@H]2CN(S(=O)(=O)c3ccc(C)cc3)C[C@@H]2N1C.O=C(O)C(F)(F)F  -6.65%
27. CN(C)c1ncc2c(n1)CCCC2NC(=O)c1ccsc1 (centres undefined)  -6.116%
28. COC(=O)NCC(=O)N1CCCn2nc(CN3CC[C@H](F)C3)cc2C1  -5.697%
29. CN(CCN1CCOCC1)C(=O)CCc1ccc(C(F)(F)F)cc1  -5.006%
30. COCC1CN(S(=O)(=O)c2cccs2)Cc2ncnn2C1 (centres undefined)  -4.986%
31. O=C1OCCCN1Cc1nc(-c2ccc(N3CCCCC3)cc2)no1  -4.946%
32. COC(=O)c1ccc(N2CCN(C(=O)c3cc(C)on3)C(C)C2)cc1 (centres undefined)  -4.868%
33. COc1cccc(NC(=O)N(CCO)C2CCc3ccccc32)c1 (centres undefined)  -4.61%
34. CCc1nc(C)c(C(C)N(C)CCOC)s1 (centres undefined)  -4.092%
35. O=C(CN1CCOC(Cn2cccn2)C1)Nc1nncs1 (centres undefined)  -3.509%
36. CCc1nc(CN2CCCN(C(=O)c3cc(C)on3)CC2)cs1  -3.396%
37. Cn1c(-c2ccccc2Cl)nc2cc(C(=O)NCCOCCO)cnc21  -3.34%
38. CNC(=O)C(C)(C)CNC(=O)Nc1cc(C)ccn1  -2.642%
39. CCc1nnc(CN2CCCN(C(=O)c3ccccn3)CC2)o1  -2.51%
40. COc1ccccc1CN1CC[C@H]2C[C@H](C(=O)N3CCCC3)O[C@H]2C1.O=C(O)C(F)(F)F  -2.148%
41. COc1ccccc1-n1cc(CN2CCN(C)[C@@H]3CS(=O)(=O)C[C@@H]32)cn1  -2.085%
42. Cc1cc(C(=O)N2CCc3ncc(CN4CCCCC4)n3CC2)no1  -1.928%
43. O=C(NC1CC1)[C@@H]1C[C@@H]2CCN(Cc3ccccc3)C[C@@H]2O1.O=C(O)C(F)(F)F  -0.7056%
44. Cc1nnc(NCC(c2ccco2)N2CCCC2)c(C#N)c1C (centres undefined)  -0.3665%
45. O=C(NC1CC1)[C@@H]1C[C@@H]2CCN(Cc3ccccc3)C[C@H]2O1.O=C(O)C(F)(F)F  -0.327%
46. Cc1occc1-c1nc(-c2cccc(CN3CCOCC3)c2)no1  0.4297%
47. Cc1cc(CNC(=O)N2CCN(c3ccccc3)CC2)no1  0.5807%
48. COc1cccc(COC(C)C(=O)NCc2nnc3n2CCC3)c1 (centres undefined)  0.6682%
49. CCOC(=O)N1CCN(C(=O)c2cc(-c3ccccc3F)on2)CC1  1.064%
50. O=C(NC1CCC1)[C@@H]1C[C@@H]2CCN(CCc3ccccc3)C[C@H]2O1.O=C(O)C(F)(F)F  2.186%
51. COc1ccccc1CN1CC[C@H]2C[C@@H](C(=O)N3CCCC3)O[C@H]2C1.O=C(O)C(F)(F)F  2.639%
52. Cc1nc(C)n(CCCNC(=O)C(C)n2ccnc2C(C)C)n1 (centres undefined)  3.373%
53. COc1ccccc1N1CCN(C(=O)CCn2nnnc2C)CC1(C)C  3.802%
54. C=Cc1ccc(C(=O)NC2CCCc3nc(N(C)C)ncc32)cc1 (centres undefined)  4.134%
55. Cc1c(C(=O)OCC2CC(=O)N(c3ccccc3)C2)cnn1C(C)C (centres undefined)  4.999%
56. CCc1[nH]c2ccc(CNc3cncc(C(=O)N(C)C)n3)cc2c1C  5.05%
57. CCc1nc(CN2CCN(C(=O)c3cc(C)no3)CC2)cs1  6.247%
58. O=C(NCC(Cc1cccc(F)c1)n1cccc1)C1CC1 (centres undefined)  6.756%
59. O=C(NCc1ccccc1)N1Cc2nc(COCC3CC3)oc2C1  6.767%
60. Cc1ccc2nc(C)c(C)c(C(=O)N3CCS(=O)(=O)CC3)c2c1  7.171%
61. Cc1cc(C(=O)N2CCc3c(ncn3CCc3ccccc3)C2)on1  8.742%
62. O=C(O)C(F)(F)F.O=C(c1ccncc1F)N1Cc2nc(COCC3CC3)oc2C1  11.83%
63. NC(=O)C(NC(=O)CSCc1ccc(Cl)s1)c1ccccc1 (centres undefined)  12.02%
64. O=S(=O)(c1cccs1)N1CCN2C[C@H](OCC3CC3)C[C@H]2C1  12.99%
65. CC(C)=CCN1CCNC(=O)C1CC(=O)N1CCc2sccc2C1 (centres undefined)  13%
66. COc1c2ccc(C(=O)NCCCn3ncccc3=O)cc2nn1C  16.19%
67. CC(C)NC(=O)[C@@H]1C[C@@H]2CCN(Cc3ccoc3)C[C@H]2O1.O=C(O)C(F)(F)F  74.8%
68. CNC(=O)[C@H]1C[C@@H]2CN(C(=O)c3cccnc3)C[C@@H]2N1S(C)(=O)=O.O=C(O)C(F)(F)F  86.97%
69. CNC(=O)[C@H]1C[C@@H]2CN(C(=O)c3ccncc3)C[C@@H]2N1S(C)(=O)=O.O=C(O)C(F)(F)F  89.45%
70. COc1ccccc1-n1cc(C(=O)NCCCn2nc(C)nc2C)cn1  95.25%
71. CNC(=O)[C@H]1C[C@@H]2CN(C(=O)c3ccccn3)C[C@@H]2N1S(C)(=O)=O.O=C(O)C(F)(F)F  96.47%
72. O=S(=O)(c1cccs1)N1Cc2nc(COCC3CC3)oc2C1  96.89%
73. CN(C)c1ncc(-c2ccc(C(N)=O)cc2)c(C2CNCCO2)n1 (centres undefined)  99.82%
74. Cc1cc(C(=O)N2CCN(c3nc4c(C(C)C)cccc4s3)CC2)no1  100.9%
75. CN(C)c1ncc(-c2ccc(C(N)=O)cc2)c(C2CCNC2)n1.Cl (centres undefined)  101.4%
76. c1cc(N2CCCCC2)ccc1-c1noc(CN2CCOCC2)n1  101.7%
77. O=C(NC1CC1)[C@@H]1C[C@@H]2CCN(Cc3ccoc3)C[C@@H]2O1.O=C(O)C(F)(F)F  102.1%
78. O=C(O)C(F)(F)F.O=C([C@@H]1C[C@@H]2CCN(Cc3ccoc3)C[C@H]2O1)N1CCCC1  103.1%
79. CN(C)c1ncc(-c2cccc(C(N)=O)c2)c(C2CNCCO2)n1.Cl (centres undefined)  103.6%
80. O=C(Cc1cccs1)N1Cc2nc(COCC3CC3)oc2C1  106.2%
81. Brc1cccc(-c2noc(CN3CCOCC3)n2)c1  107.1%
82. O=C(NC1CCCC1)[C@@H]1C[C@@H]2CCN(Cc3ccoc3)C[C@H]2O1.O=C(O)C(F)(F)F  111.5%
83. CN(C)C(=O)[C@H]1C[C@@H]2CCN(Cc3ccoc3)C[C@@H]2O1.O=C(O)C(F)(F)F  113.2%
84. Cc1cc(C(=O)N2CCN(c3nc4c(C(C)C)cccc4s3)CC2)on1  114.6%
85. COc1ccccc1-n1cc(C(=O)NCCn2nc(C)nc2C)cn1  116.2%
86. Cc1cc(C(=O)N2CCN(c3nc4c(F)cccc4s3)CC2)no1  123.7%
87. COc1cccc2sc(N3CCN(C(=O)c4cc(C)on4)CC3)nc12  127.7%
88. Cc1cc(C(=O)N2CCN(c3nc4c(C)cccc4s3)CC2)no1  128.5%
89. Cc1cc(C(=O)N2CCN(c3nc4ccccc4s3)CC2)no1  133.9%
